# Data from the supplement of paper PMC13094657.
# ± gives the standard deviation of the averaged measurements.
# Key:
# MDA-MB-231 [1] = assay: cell viability relative to vehicle unstimulated control (fraction); higher = more viable cells; settings: pre-treatment time: 18 h then 24 h IFNg/TNF
# MDA-MB-231 [2] = assay: kynurenine production, fold change vs DMSO IFNg/TNF control; higher = more kynurenine produced (less inhibition); settings: pre-treatment time: 18 h then 24 h IFNg/TNF
# Method in brief: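 MDA-MB-231 cells (7 × 10^4/well, 96-well plates, seeded 24 h earlier) were pre-treated 18 h with each natural product in 0.1% DMSO, then stimulated 24 h with IFNγ (1 U/ml) and TNF (6.25 ng/ml) at 37°C. Supernatant kynurenine was read at 492 nm after trichloroacetic acid and p-dimethylaminobenzaldehyde treatment, against 0–100 μM standards. Kynurenine production is the fold change over cytokine-stimulated vehicle wells on the same plate, averaged over duplicate plates in the first screening round.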
# 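Throughout, for cell viability relative to vehicle unstimulated control: viability of the cells left after supernatant collection, read with Deep Blue dye added for 4 h, as absorbance at 570 nm minus 600 nm.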
SMILES,cell viability (MDA-MB-231 [1]),kynurenine production (MDA-MB-231 [2])
COC(=O)C1=CO[C@@H](O[C@@H]2O[C@H](CO)[C@@H](O)[C@H](O)[C@H]2O)[C@@H]2[C@@H](C)CC(=O)[C@]12O [Hastatoside] (compound dose: 10 uM),0.981 ± 0.017,0.797 ± 0.12
C=C1CC[C@@H]2[C@](C)(CO[C@@H]3O[C@H](CO)[C@@H](O)[C@H](O)[C@H]3O)CCC[C@@]2(C)[C@@H]1CCC1=CCOC1=O [Neoandrographolide] (compound dose: 10 uM),0.953 ± 0.034,0.893 ± 0.012
CC1(C)CC[C@]2(C(=O)O)CC[C@]3(C)C(=CC[C@@H]4[C@@]5(C)CC[C@H](O)[C@@](C)(CO)[C@@H]5CC[C@]43C)[C@@H]2C1 [Hederagenin] (compound dose: 10 uM),1.06 ± 0.2,1.07 ± 0.014
C=C1C(=O)O[C@H]2C[C@@H](C)[C@@H]3[C@@H](OC(C)=O)C[C@H](O)[C@@]3(C)[C@@H](OC(C)=O)[C@H]12 [Britannin] (compound dose: 10 uM),1.01 ± 0.043,0.268 ± 0.075
C/C(=C\C(=O)CC(C)C(=O)O)[C@H]1C[C@H](O)[C@@]2(C)C3=C(C(=O)C[C@]12C)[C@@]1(C)CCC(=O)C(C)(C)[C@@H]1C[C@@H]3O (some centres undefined) [Ganoderenic acid A] (compound dose: 10 uM),1.03 ± 0.068,0.817 ± 0.31
"CC12CCC(CC1)C(C)(C)O2 [1,8-cineole] (compound dose: 10 uM)",0.978 ± 0.067,0.913 ± 0.074
CC12CCC(C1)C(C)(C)C2O (centres undefined) [Fenchyl alcohol] (compound dose: 10 uM),1.03 ± 0.041,0.817 ± 0.31
COc1cc(C(C)=O)cc(OC)c1O [Acetosyringone] (compound dose: 10 uM),1.05 ± 0.032,0.885 ± 0.087
CC1(C)CC[C@]2(C)CC[C@]3(C)C(=CC[C@@H]4[C@@]5(C)CC[C@@H](O)[C@](C)(C(=O)O)[C@@H]5CC[C@]43C)[C@@H]2C1 [alpha-Boswellic acid] (compound dose: 10 uM),0.953 ± 0.011,0.911 ± 0.028
Cc1ccc(C(C)C)cc2c(C)ccc1-2 [Guaiazulene] (compound dose: 10 uM),1.1 ± 0.013,0.915 ± 0.21
C[C@H](C[C@H](O)[C@H]1OC1(C)C)C1=C2C[C@H](O)[C@H]3[C@@]4(C)CCC(=O)C(C)(C)[C@@H]4CC[C@]3(C)[C@@]2(C)CC1 [Alisol B] (compound dose: 10 uM),0.865 ± 0.13,1.0307 ± 0.00045
CC1(C)[C@@H](O[C@H]2O[C@H](C(=O)O)[C@@H](O)[C@H](O)[C@H]2O[C@@H]2O[C@H](C(=O)O)[C@@H](O)[C@H](O)[C@H]2O)CC[C@]2(C)[C@H]3C(=O)C=C4[C@@H]5C[C@@](C)(C(=O)O)CC[C@]5(C)CC[C@@]4(C)[C@]3(C)CC[C@@H]12 [Ammonium glycyrrhizinate] (compound dose: 10 uM),0.952 ± 0.033,0.801 ± 0.2
CC12CCC(CC1=O)C2(C)C (stereo not drawn) [(+)-Camphor] (compound dose: 10 uM),1 ± 0.016,0.98 ± 0.25
C[C@H]1O[C@@H](Oc2ccc(COC(=O)CC(O)(CC(=O)OCc3ccc(O[C@@H]4O[C@H](CO)[C@@H](O)[C@H](O)[C@H]4O)cc3)C(=O)Oc3ccc(O[C@H]4O[C@H](CO)[C@@H](O)[C@H](O)[C@H]4O)cc3)cc2)[C@H](O)[C@@H](O)[C@@H]1O (some centres undefined) [Parishin] (compound dose: 10 uM),0.985 ± 0.054,0.792 ± 0.13
C[C@]12C[C@@H](O)[C@@H]3C[C@@]1(O[C@@H]1O[C@H](CO)[C@@H](O)[C@H](O)[C@H]1O)[C@@]3(COC(=O)c1ccccc1)C(=O)O2 [Albiflorin] (compound dose: 10 uM),0.963 ± 0.031,0.908 ± 0.031
CC(C)=CCC[C@](C)(O[C@@H]1O[C@H](CO[C@@H]2OC[C@@H](O)[C@H](O)[C@H]2O)[C@@H](O)[C@H](O)[C@H]1O)[C@H]1CC[C@]2(C)[C@@H]1[C@H](O)C[C@@H]1[C@@]3(C)CC[C@H](O[C@@H]4O[C@H](CO)[C@@H](O)[C@H](O)[C@H]4O[C@@H]4O[C@H](CO)[C@@H](O)[C@H](O)[C@H]4O)C(C)(C)[C@@H]3CC[C@]12C [Ginsenoside Rb3] (compound dose: 10 uM),1.01 ± 0.015,0.73 ± 0.19
COC(=O)C1=CO[C@@H](O[C@@H]2O[C@H](CO)[C@@H](O)[C@H](O)[C@H]2O)[C@@H]2[C@@]3(C)O[C@H]3[C@@H](O)[C@]12O [Sesamoside] (compound dose: 10 uM),0.9746 ± 0.0057,0.928 ± 0.12
